# Screens (PubChem BioAssay)
# AI-2 QS mod: modulates the Vibrio harveyi AI-2 quorum sensing system; 300,000 tested, 0.4% active; activity change, % at 7.5 µM; Vibrio harveyi JMH597 AI-2 luminescence/OD600 ratio, 9 h; stronger effect = lower value; strain lacks LuxN and CqsS sensors; 0 = neutral-control median; in the data active = activity change below about -75%, passing the limit was not always enough; inconclusive = no clear call, values can overlap the other calls;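 also: luminescence divided by OD600 gain over 9 h not by final OD600 alone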
# DSG3 Ab inh: blocks pemphigus antibody binding to human desmoglein-3. P32926. DSG3-coupled beads, scFv-anti-DSG3-GFP binding, flow cytometry; stronger effect = lower value. 310,000 tested, 0.48% active. binding (percent of control), % at 10 µM;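 active = binding more than 3 SD below its plate's average and above zero; inconclusive = below that plate limit but binding exactly zero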;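 also: hits lower antibody fragment binding to DSG3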
# NTR1 agonist: agonists of human neurotensin receptor NTR1; AID 493036; 330,000 tested, 0.17% active; P30989; activation, % at 20 µM; NTR1-U2OS beta-arrestin-GFP spot imaging, agonist mode;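 active = activation at or above 40% of the spot to cytoplasm intensity ratio, with at least 20 cells analyzed; inconclusive = wells under 20 cells, flagged as cytotoxic or low count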
# VLA-4 inh: inhibition in a human VLA-4 binding assay | 330,000 tested, 0.2% active | VLA-4 expressing cells, ligand binding flow cytometry | inhibition, % (about 7 µM as worked out from the volumes in the protocol) | AID 2557 | P13612; in the data active = inhibition above about 50%
# Target sequence (P13612 whole entry, looked up): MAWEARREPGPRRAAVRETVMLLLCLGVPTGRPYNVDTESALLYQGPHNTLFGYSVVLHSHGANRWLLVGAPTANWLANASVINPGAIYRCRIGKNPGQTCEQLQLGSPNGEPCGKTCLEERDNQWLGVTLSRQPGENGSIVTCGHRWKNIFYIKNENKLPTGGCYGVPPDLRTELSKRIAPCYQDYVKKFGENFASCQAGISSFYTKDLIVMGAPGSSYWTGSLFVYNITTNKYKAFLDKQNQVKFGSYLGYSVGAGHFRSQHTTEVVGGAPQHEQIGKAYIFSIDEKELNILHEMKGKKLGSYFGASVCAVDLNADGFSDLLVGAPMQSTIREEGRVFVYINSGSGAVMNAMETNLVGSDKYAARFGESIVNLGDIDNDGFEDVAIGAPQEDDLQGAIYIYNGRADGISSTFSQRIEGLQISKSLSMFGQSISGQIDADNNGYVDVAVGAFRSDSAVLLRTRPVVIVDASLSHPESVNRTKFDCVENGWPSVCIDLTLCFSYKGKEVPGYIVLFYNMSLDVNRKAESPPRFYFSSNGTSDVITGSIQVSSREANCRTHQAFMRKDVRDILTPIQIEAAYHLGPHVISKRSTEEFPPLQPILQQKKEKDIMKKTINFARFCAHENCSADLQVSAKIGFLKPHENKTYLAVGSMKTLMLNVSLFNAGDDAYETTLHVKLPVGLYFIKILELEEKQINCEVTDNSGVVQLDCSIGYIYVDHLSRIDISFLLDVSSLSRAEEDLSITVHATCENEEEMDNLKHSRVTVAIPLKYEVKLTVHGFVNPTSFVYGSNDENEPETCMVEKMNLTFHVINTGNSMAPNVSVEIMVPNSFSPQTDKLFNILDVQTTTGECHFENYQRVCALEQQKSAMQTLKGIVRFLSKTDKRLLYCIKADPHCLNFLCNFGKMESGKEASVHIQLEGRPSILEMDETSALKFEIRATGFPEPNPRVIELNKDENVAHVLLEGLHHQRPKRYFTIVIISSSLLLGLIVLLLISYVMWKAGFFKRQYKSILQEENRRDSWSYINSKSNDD
# JMH597 growth rt: retest: inhibitors of Vibrio harveyi JMH597 growth; shares compounds with AI-2 QS mod; OD600 absorbance, 9 h; lacks LuxN and CqsS sensors; growth inhibition, % at 7.5 µM; 750 tested, 1% active; AID 2726;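 active = every replicate shows growth inhibition above 50%; inconclusive = at least half, but not all, replicates pass that cutoff; inactive = fewer than half of replicates pass it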
# BB721 const-QS lum: retest counter-screen: BB721 constitutive quorum sensing luminescence decrease; Vibrio harveyi BB721 luminescence, 9 h; shares compounds with AI-2 QS mod; inhibition, % at 7.5 µM; 750 tested, 95% active;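 active = inhibition above about 80% in every replicate, not just on average, limit read from the data; inconclusive = at least half of replicates past the limit, but not all; inactive = fewer than half of replicates past the limit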
# BB721 growth: retest: blocks Vibrio harveyi BB721 growth; shares compounds with AI-2 QS mod; OD600 absorbance, 9 h; growth inhibition, % at 7.5 µM; 750 tested, 3% active; AID 2728;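 active = every replicate shows growth inhibition above 50%; inconclusive = at least half but not all replicates above 50% inhibition; inactive = under half of replicates above 50% inhibition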
# JMH597 AI-2 mod: Vibrio harveyi AI-2 signaling luminescence modulation – JMH597 strain, confirmation; 750 tested, 97% active; inhibition, % at 7.5 µM; Vibrio harveyi JMH597 AI-2 quorum sensing luminescence, 9 h; luxN and CqsS knockout, AI-2 only; shares compounds with AI-2 QS mod;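 active = every replicate shows more than 75% inhibition of signal versus neutral control wells; inconclusive = half to three quarters of replicates exceed 75% inhibition; inactive = fewer than half of replicates exceed 75% inhibition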
# Hits are given with their value; – = inactive; ? = inconclusive; · = no result given. The list is not random: actives were taken first. Their share in the collection is about 1.1%.
SMILES,AI-2 QS mod,DSG3 Ab inh,NTR1 agonist,VLA-4 inh,JMH597 growth rt,BB721 const-QS lum,BB721 growth,JMH597 AI-2 mod
CCCCCC(=O)N1C[C@H](n2cc(COC(=O)c3ccccc3)nn2)[C@@H](O)C[C@@H]1c1ccc(OC)cc1,·,–,·,·,·,·,·,·
Cc1ccc(OCCC(=O)Nc2ccc(F)c(Cl)c2)cc1,-78,·,–,–,–,–,–,?
COCC(=O)Nc1ccc(S(=O)(=O)NCC2CCCO2)cc1 (stereo unspecified),–,–,–,–,·,·,·,·
Cc1nc(SCc2nc3ccc(C(=O)c4ccccc4)cc3[nH]2)c2oc3ccccc3c2n1,·,–,–,–,·,·,·,·
O=C(COC(=O)Cc1ccc2c(c1)OCCO2)Nc1ccc(S(=O)(=O)N2CCCC2)cc1,-92.3,–,–,–,–,96.1,–,96.5
CC(=O)OCC1OC(n2cc(F)c(=O)[nH]c2=O)C(OC(C)=O)C1OC(C)=O (stereo unspecified),–,–,–,–,·,·,·,·
O=C(CN1C(=O)c2ccccc2C1=O)Nc1ccc(S(=O)(=O)N2CCOCC2)cc1,-96.9,–,–,–,–,99.5,–,99.6
Nc1cc(Oc2ccc(Cl)cc2Cl)nc(N)n1,-95,–,–,–,–,99,–,99
COc1ccc(CSc2ccc(S(=O)(=O)N3CCCC3)cn2)cc1F,·,–,·,·,·,·,·,·
COc1ccccc1CN(C)C(=O)c1cc(S(=O)(=O)N2CCCCCC2)ccc1OC,·,–,·,·,·,·,·,·
O=C(NCCc1c[nH]c2ccccc12)c1ccc2c(c1)OCO2,-85.5,–,–,–,–,93.0,–,96.6
c1ccc2c(c1)oc1c(NCc3ccc4c(c3)OCO4)ncnc12,-88,–,–,–,–,93,–,97
COc1ccc(CC(=O)Nc2ccc(S(=O)(=O)Nc3ncccn3)cc2)cc1,-91,–,–,–,–,93,–,96
COc1ccc(CNC(=O)Nc2ccc(C)cc2)cc1,-79,·,–,–,–,88,–,92
CCOc1ccc(NC(=O)C2CCN(S(=O)(=O)c3cccnc3)CC2)cc1,-86,–,–,–,–,95,–,97
CC(=O)c1cccc(NC(=S)NCc2ccccc2)c1,–,–,–,–,·,·,·,·
CC1=C(C(=O)N2CCOCC2)CC(CC(=O)NC2CC2)C(=O)N1Cc1ccccc1 (stereo unspecified),·,–,·,·,·,·,·,·
CCOC(=O)c1cccc(NC(=O)Cn2nc(C)n3cccc3c2=O)c1,-97,–,–,–,–,100,–,100
O=C(O)c1ccc(NCc2cccc(Br)c2)cc1,-91,–,–,–,–,98,?,98
CCOc1ccc(N2CC(=O)SC2=S)cc1,–,–,–,–,·,·,·,·
CCc1ccc(OCC(O)CN2CCC(CN3C(=O)c4cccc5cccc(c45)C3=O)CC2)cc1 (stereo unspecified),–,–,–,–,·,·,·,·
O=C(NCCNc1ccc([N+](=O)[O-])cc1)c1ccc(Cl)cc1,–,–,–,–,·,·,·,·
O=C(CSc1ncc(-c2ccccc2)[nH]1)Nc1ccccc1,-82.4,–,–,–,–,93.4,–,93.9
COc1ccc(C(=O)CC(C(=O)O)c2ccc(OC)c(OC)c2)cc1OC (stereo unspecified),·,–,·,·,·,·,·,·
O=C(COc1ccc(F)cc1)Nc1ccc2c(c1)OCCO2,–,–,–,–,·,·,·,·
SMILES,AI-2 QS mod,DSG3 Ab inh,NTR1 agonist,VLA-4 inh,JMH597 growth rt,BB721 const-QS lum,BB721 growth,JMH597 AI-2 mod
O=C(NCc1nc(-c2ccc(C(F)(F)F)cc2)no1)c1cccs1,-94,·,–,–,–,96,–,97
O=c1c2ccccc2nnn1-c1ccccc1[N+](=O)[O-],·,–,·,·,·,·,·,·
Cc1cccc(NC(=O)CCOc2ccccc2)c1,-84,–,–,–,–,91,–,94
COc1ccc(CNC(=O)Nc2cc(C)cc(C)c2)cc1,?,–,–,–,–,96,–,97
Clc1ccc(-c2nnc(CCc3ccccc3)o2)c(Cl)c1,-90.3,–,–,–,–,97.2,–,97.6
CC(=O)Nc1cccc(-c2csc(Nc3cc(C)ccn3)n2)c1,–,–,–,–,·,·,·,·
O=C(NCc1ccc2c(c1)CCO2)Nc1ccccc1,-83,–,–,–,–,96,–,96
O=C(Nc1ccc(C(=O)N2CCOCC2)cc1)c1ccccc1Cl,·,–,·,·,·,·,·,·
O=C(Cc1ccc(Br)cc1)Nc1ccc(S(=O)(=O)NCC2CCCO2)cc1 (stereo unspecified),-96,–,–,–,–,99,–,99
COc1ccc(NS(=O)(=O)c2ccc3oc(SC)nc3c2)cc1,–,–,–,–,·,·,·,·
N/C(=N\OC(=O)COc1ccccc1)c1cccnc1,-88,–,–,–,–,95,–,97
O=C(CN1C(=O)c2ccccc2S1(=O)=O)Nc1ccccc1,–,–,–,–,·,·,·,·
Cc1ccccc1NCCC(=O)Nc1ccc(Cl)cc1,-83.7,–,–,–,–,96.6,–,97.4
COc1ccc(Oc2cn[nH]c2-c2ccc(O)cc2O)cc1,-90,–,–,–,?,97,?,98
O=C(NCc1nc(-c2ccccc2)no1)c1ccc(Br)o1,-95,–,–,–,–,98,–,99
CC(=O)c1ccc(OCCOc2ccc(C#N)cc2)cc1,–,–,–,–,·,·,·,·
CCCCc1nnc(NC(=O)Cn2cnc3ccccc3c2=O)s1,-95,–,–,–,–,99,–,99
CNC(=O)C[C@H]1C(=O)N(Cc2ccccc2)C[C@@H]1Cc1ccccc1,·,–,·,·,·,·,·,·
COCCCNC1=C(C#N)C(=O)NC(c2cccs2)S1 (stereo unspecified),·,–,·,·,·,·,·,·
Cc1cc(C(=O)OCC(=O)Nc2ccc(S(=O)(=O)N3CCOCC3)cc2)c(C)o1,-90.6,–,–,–,–,97.6,–,98.1
Cc1cccc(NCc2nc(-c3ccccc3)no2)c1,?,–,–,–,–,96,–,98
O=C(Nc1ccc(Nc2ccccc2)cc1)c1ccc(Cl)cc1[N+](=O)[O-],-86.5,–,–,–,–,?,–,90.5
Cc1cccc(NC(=O)CCN2C(=O)c3ccccc3C2=O)c1,?,–,–,–,–,88,–,92
CSc1cccc(NC(=O)CN2C(=O)c3ccccc3S2(=O)=O)c1,-86,–,–,–,–,94,–,96
COc1cc(OC)c(NC(=O)CC2SC(N)=NC2=O)cc1Cl (stereo unspecified),·,–,·,·,·,·,·,·
C[C@@H]1CC=C[C@H]2[C@H]1C(=O)N(Cc1ccccc1)[C@H]2c1ccc2ccccc2c1,–,–,–,–,·,·,·,·
